Screening data from PubChem.
This is a sample that favours compounds with a hit; in the whole collection about 4.5% have one here.
DAX1 inh-1 – inhibitors of human orphan nuclear receptor DAX1 (NR0B1); HEK293 Gal4-DAX1 luciferase reporter, luminescence; P51843; 340,000 compounds, 0.99% hits; inhibition, % at 6.75 µM;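 active means inhibition above the mean over all tested compounds plus 3 SD, cut at about 4.2% in these data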;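 further: 0% = DAX1-transfected cells with DMSO and 100% = empty-vector control cells with DMSO; inhibition shows as a rise in luminescence from relieved DAX1 repression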
Target sequence (P51843 207-470 limits assumed): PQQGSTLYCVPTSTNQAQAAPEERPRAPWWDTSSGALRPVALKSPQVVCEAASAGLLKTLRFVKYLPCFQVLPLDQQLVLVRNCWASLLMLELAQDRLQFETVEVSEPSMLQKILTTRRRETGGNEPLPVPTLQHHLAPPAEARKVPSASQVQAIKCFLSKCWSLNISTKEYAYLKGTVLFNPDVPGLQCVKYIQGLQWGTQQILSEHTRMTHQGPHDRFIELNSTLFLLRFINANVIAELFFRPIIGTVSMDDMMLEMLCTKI
ssDAF12 agonist – S. stercoralis DAF-12 activation, primary screen; HEK293 ssDAF-12/GRIP1 lit1-tk-luc reporter, luminescence; % of 3 µM dafachronic acid response; activation, % at 6.8 µM; 370,000 compounds, 1% hits;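 active means activation above the mean over all tested compounds plus 3 SD, cut at about 0.9% in these data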;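 further: 0% = DMSO-only wells and 100% = 3 µM delta7-dafachronic acid wells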
DAX1 inh-2 – blocks DAX1 repression of SF-1 activated StAR promoter | HEK293T StAR-luciferase reporter, SF-1/DAX-1 repression relief | inhibition, % at 6.8 µM | 370,000 compounds, 1.1% hits | AID 652010;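 active means inhibition above the mean over all tested compounds plus 3 SD, cut at about 3.6% in these data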;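 further: 0% = DAX-1 cells with DMSO and 100% = cells lacking DAX-1 with DMSO; higher inhibition means more luminescence from relief of DAX-1 repression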
FXN GAA850 act – increases GAA850 frataxin promoter reporter activity; HEK293 lucGAA850 FXN promoter luciferase reporter, 24 h; percent of 10 µM SAHA response; activation, % at 6 µM; 360,000 compounds, 0.56% hits;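 active means activation above the average of all compounds screened plus 3 SD, cutoff fixed separately per campaign, cut at about 7.5% in these data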;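 further: 0% = DMSO wells and 100% = 10 µM SAHA wells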
hgDAF-12 ag – hgDAF-12 agonism, primary luciferase screen | activation, % at 6.8 µM | 370,000 compounds, 1.8% hits | AID 687014 | HEK293 GAL4-hgDAF12 UAS-luciferase reporter, agonist luminescence; normalized to butyrate control;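 active means activation above a cutoff set at the mean of all screened compounds plus 3 SD, cut at about 10% in these data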;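 further: 0% = DMSO wells and 100% = sodium butyrate wells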
hcDAF12 agonist – H. contortus DAF-12 activation, primary screen; HEK293 hcDAF-12 lit1-tk-luc reporter, luminescence; 0% DMSO, 100% Δ7-dafachronic acid; activation, % at 6.8 µM; 370,000 compounds, 1.4% hits; AID 652067;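 active means activation above the mean of all tested compounds plus 3 SD, cut at about 5.5% in these data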;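 further: 100% = response to 3 µM Δ7-dafachronic acid high control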
Starred values were filed as active, the others as inactive; nt = not tested or not shown.

SMILES | DAX1 inh-1 | ssDAF12 agonist | DAX1 inh-2 | FXN GAA850 act | hgDAF-12 ag | hcDAF12 agonist
COc1ccc(-c2coc3cc(O[C@@H]4O[C@H](CO)[C@@H](O)[C@H](O)[C@H]4O)ccc3c2=O)cc1 | 2 | 0 | 3 | 3 | 8 | 6
Cc1ccc(NC(=O)c2noc3c2CCc2ccccc2-3)cc1 | 0 | 0 | 1 | -1 | 9 | 3
Cc1ccc2[nH]c(CNC(=O)c3ccc(F)cc3)cc2c1 | 1 | 1.0* | 1 | 2 | -1 | 1
CS(=O)(=O)N[C@@H]1C[C@@H]2O[C@@H](CO)CC[C@@H]2O[C@@H]1CCc1ccc(-c2ccccc2F)cc1 | nt | -2 | -2 | nt | -1 | -1
CCOc1ccc(NC(=O)c2cccc3ccccc23)cc1 | -1 | -2 | -1 | -3 | 10 | -1
CC(=O)c1ccc(NC(=O)CSc2ccc3nnc(-c4cccnc4)n3n2)cc1 | 0 | -1 | 0 | 0 | -1 | -2
COc1cccc(NC(=O)CSc2ccccn2)c1 | 3 | 0 | 1 | 2 | 13* | 4
CCOC(=O)[C@@]12CCCC3=C1N(CCC3)C(=O)[C@H]2CC(=O)NCC12CC3CC(CC(C3)C1)C2 | nt | -1 | 0 | nt | -2 | 0
CCc1ccc(-c2csc(NC(=O)C3CCCO3)c2C(=O)OC(C)C)cc1 (stereo not drawn) | 1 | -1 | -1 | 3 | -2 | -1
CCOC(=O)N[C@H](C(=O)N1CCC[C@H]1C(=O)NCCc1ccccc1Cl)C1CCCCC1 | nt | -1 | 1 | nt | -2 | 4
CCc1ccc(NC(=O)c2cc(CC(C)C)on2)cc1 | 5.1* | 0 | 1 | 5 | 8 | 2
FC(F)(F)c1cccc(N2CCN(C(=S)Nc3nccc4ccccc34)CC2)c1 | nt | -1 | nt | nt | 3 | 5
COC(=O)[C@]12C[C@H](CC(=O)NCCCN3CCCC3=O)C(=O)N(Cc3ccccc3)C1=C[C@H](COCc1ccccc1)O[C@@H]2C | nt | -1 | -1 | nt | 2 | -3
Oc1ccc2ccccc2c1C=Nc1ccc(Cl)cn1 | 0 | 1.3* | -1 | 0 | 1 | 2
O=C(c1sccc1Cl)N1CCC(n2nnc3ncccc32)CC1 | nt | -2 | 1 | nt | -1 | -2
Cc1cc2nc(C3CCCCC3)c(Cc3cccc(F)c3)n2c(C)c1Br | nt | 1.7* | -1 | nt | 2 | 2
CCC(C#Cc1ccccc1)NCc1ccc(OC)cc1OC (stereo not drawn) | nt | -1 | nt | nt | 3 | -1
O=C(N=C1N(CC2CC2)CC2(C=C3CCCCC3n3c(=O)n(-c4ccccc4)c(=O)n32)N1C(=O)OCc1ccccc1)c1ccccc1 (stereo not drawn) | nt | -1 | 0 | nt | 1 | -2
C=CCNC(=O)c1ccc(Cl)cc1Cl | 0 | -1 | -1 | 0 | 1 | 3
O=C(N[C@@H](Cc1cccnc1)C(=O)N1CCC[C@H]1C(=O)NCCc1ccccc1Cl)c1ccccc1 | nt | -1 | 0 | nt | -1 | -1
COCCNC(=O)CN(C(=O)Cn1nnc2ccccc21)c1ccc(C)c(F)c1 | 2 | -1 | 0 | -3 | 1 | 1
CCC(C(=O)O)n1c2ccccc2c2cn[nH]c(=O)c21 (stereo not drawn) | -1 | 1.0* | 0 | 2 | 1 | 5
COc1ccc(N/C(C)=C/C(=S)Nc2ccccc2)cc1 | -1 | 0 | 1 | 3 | 19* | 10*
NC(=O)CSc1nnc(-c2cccs2)n1Cc1ccco1 | 5.5* | -2 | 0 | 1 | -1 | -1
O=C(Nc1ccc2[nH]ccc2c1)c1cccs1 | -1 | 0 | 2 | 3 | 11* | 2
SMILES | DAX1 inh-1 | ssDAF12 agonist | DAX1 inh-2 | FXN GAA850 act | hgDAF-12 ag | hcDAF12 agonist
COc1ccc2c(c1)N[C@@](CCN1C(=O)c3ccccc3C1=O)(c1[nH]c3ccccc3c1CCN1C(=O)c3ccccc3C1=O)C2=O | nt | -1 | nt | nt | -4 | -1
O=C(Oc1cc2oc(=O)c3c(c2cc1Cl)CCCC3)c1ccco1 | 4.7* | -1 | 0 | -1 | 3 | 0
CN(C(=O)C1CCN(c2cncnc2)CC1)C1CCCCC1 | nt | -1 | -1 | nt | 1 | -1
COc1ccc(S[C@]2(C(=O)N3CCCC3)CC(=O)N(C(=O)Nc3ccc(C)c(Cl)c3)[C@@H]2c2ccc(OC)cc2)cc1 | nt | -1 | 0 | nt | -1 | -1
O=C(Nc1ccc2ccccc2c1)OC1CCS(=O)(=O)C1 (stereo not drawn) | nt | 2.1* | 3 | nt | 7 | 4
COc1cccc(CC(=O)O[C@@H]2CCC[C@@]3(C(=O)N(Cc4ccccc4)c4ccccc43)[C@H]2NC(=O)CCc2ccccc2)c1 | nt | -2 | -2 | nt | -3 | -4
CCOC(=O)C(C)Sc1nc2c([nH]c3ccccc32)c(=O)n1C (stereo not drawn) | 2 | 0 | 1 | 0 | -2 | 2
Cc1c(Cc2ccccc2)c(=O)oc2c(C)c(OCc3nn[nH]n3)ccc12 | 5.3* | -1 | 0 | -2 | -2 | -1
COc1cc(/C=N/n2cnnc2)ccc1OCc1ccc(C)cc1 | 1 | 0 | 1 | 6 | 12* | 1
CC(C)(C)N1Cc2nnn(Cc3ccccc3)c2-c2cc(F)ccc2S1(=O)=O | nt | -1 | 0 | nt | -1 | -2
COc1cccc(CSc2nnc(-c3ccco3)n2C)c1 | 5.2* | -1 | 0 | -1 | 1 | 1
O=C(Nc1nc2ccc(F)cc2s1)C1CCCO1 (stereo not drawn) | 1 | 0 | 4.0* | 4 | 11* | 5
CC(=O)C(C(c1ccccc1)N1CCCc2ccccc21)N1CCOCC1 (stereo not drawn) | 0 | 1.1* | 0 | 5 | 0 | 3
Cc1ccc(NC(=O)C2CC2c2ccccc2)c([N+](=O)[O-])c1 (stereo not drawn) | 6.0* | -1 | 1 | 4 | 5 | 2
Cc1cc(=O)[nH]c2ccc(S(=O)(=O)Nc3ccc(O)cc3)cc12 | 0 | -1 | 0 | 2 | 0 | 0
CC(=O)NCCc1nc2cc(NC(=O)c3ccc(Cl)cc3)ccc2n1C | 2 | -1 | 2 | 5 | 11* | 2
CN(CCO)c1cccc2c1S(=O)(=O)N(Cc1cn(Cc3cccc(F)c3)nn1)Cc1ccccc1O2 | nt | -1 | 0 | nt | -1 | -3
Cc1ccc(NC(=O)C2CC3CCC2C3)cc1 (stereo not drawn) | nt | 0 | nt | nt | 7 | -1
CCN(CC(=O)Nc1ccccc1C(F)(F)F)C(=O)c1oc2ccc(OC)cc2c1C | 1 | 0 | 4.2* | 4 | 5 | -1
COc1ccc(S(=O)(=O)Cc2ccc(C(=O)N3CCCC3)o2)cc1 | 3 | -2 | -1 | -2 | -3 | 1
CCCCOCCCNC(=O)C[C@H]1C[C@@]2(C(=O)OC)C(=C[C@H](C(C)(C)C)O[C@@H]2C)N(Cc2ccc(Cl)cc2Cl)C1=O | nt | -1 | 0 | nt | -1 | -3
COc1cc(C2Nc3ccccc3C(=O)N2c2ccc3c(c2)OCCO3)ccc1OCC(C)C (stereo not drawn) | -3 | 0 | 2 | -1 | 12* | 5
C[C@@H]1CN([C@@H](C)CO)C(=O)CCCn2cc(nn2)CO[C@H]1CN(C)C(=O)Nc1ccnc(N2CCOCC2)c1 | nt | -1 | 0 | nt | -2 | -1
CCCC(=O)Nc1cnc(NC(=O)c2cccc(F)c2)cc1C | -1 | 1 | 3 | 2 | 13* | 4
